# Measured values published in PubChem BioAssay (Tox21).
# Inconclusive results are not listed. A number with no mark means an inactive call. The source made the active and inactive calls. Calls follow the shape of the dose curve; as a rule, active = well fitted cell-killing curve with a large enough effect in the repeat runs; inconclusive = weak or mixed curves, or effect the other way; inactive = flat fitted curve, though single readings scatter.
# Experiment: qHTS assay to identify small molecule antagonists of the estrogen receptor alpha (ER-alpha) signaling pathway using the BG1 cell line in the presence of 0.1 nM 17-beta-estradiol - cell viability counter screen (AID 1259241); also: nearly all actives have a fitted effect of over 40% in size
# Settings: VM7Luc4E2 (BG1) viability, CellTiter-Fluor protease, 22 h, 0.1 nM estradiol agonist added; series mostly up to 92.4 µM; activity change, negative = cytotoxicity: at the top concentration
# Excerpt: National Center for Advancing Translational Sciences [NCATS]
# NIH Chemical Genomics Center [NCGC]
# U.S. Environmental Protection Agency [EPA]
# National Institutes of Environmental Health Sciences [NIEHS]
# National Toxicology Program [NTP]
# U.S. Food and Drug Administration [FDA]
# Estrogen receptor (ER), a member of the nuclear hormone receptor plays an important role in development, metabolic homeostasis and reproduction. Two subtypes of ER, ER-alpha and ER-beta, have similar expression patterns with some uniqueness in both types. Endocrine disrupting chemicals (EDCs) and their interactions with steroid hormone receptors like ER causes disruption of normal endocrine function. Therefore, it is important to understand the effect of environmental chemicals in ER signaling pathway. For identifying ER antagonists, VM7Luc4E2 cell line was used to screen against Tox21 compound libraries.
# VM7Luc4E2 cell line (provided by Denison MS, University of California) endogenously express full-length ER-alpha and is stably transfected with a plasmid containing four estrogen responsive elements (ERE) upstream of a luciferase reporter gene. The current screening for identification of ER-alpha inhibitors against Tox21 compound libraries used lower concentration (0.1 nM) of 17beta-Estradiol as a stimulator. The cytotoxicity of the Tox21 compound libraries against VM7Luc4E2 cell line was tested by measuring live-cell protease activity using CellTiter-Fluor assay in the same wells.
# Tox21 Assay Protocol Summary:
# VM7Luc4E2 cells were cultured in phenol red free assay medium containing 10% charcoal stripped FBS for 5 days prior to the assay. The cells were dispensed at 4,000 cells/well in 4 uL of assay medium into white wall/solid-bottom 1536-well plates (Corning Life Sciences, Corning, NY) using a Multidrop Combi (ThermoFisher Scientific, Waltham, MA) dispenser. After the assay plates were incubated at 37C and 5% CO2 for 24 hr, 23 nL of compounds dissolved in DMSO, positive controls or DMSO only was transferred to the assay plates by a Pintool station (Kalypsys, San Diego, CA). The transfer of compounds was followed by the addition of 1 uL of 0.1 nM (final concentration) agonist (17beta-Estradiol)/assay medium using a Flying Reagent Dispenser (FRD, Aurora Discovery, San Diego, CA). The plates were incubated at 37C and 5% CO2 for 22 hr. For cytotoxicity assay, 1 uL of CellTiter-Fluor reagent (Promega Corporation, Madison, WI) was added to each well using the FRD and after 30 min incubation at 37C and 5% CO2, The fluorescence intensity was measured using ViewLux plate reader (PerkinElmer, Shelton, CT).
# % is scaled to controls: 0 for no effect and ±100 for the full control effect; potency is read from the fitted curve at half-maximal effect.
SMILES,"activity change, negative = cytotoxicity",Potency
CCOC(=O)C(C)O (stereo not given),-6.93%,
CCCCCCCC/C=C\CCCCCCCC(=O)OCCO,2.85%,
CC(=O)OC(C)C[N+](C)(C)C (stereo not given),-0.845% [at 42.5 µM],
CCOc1ncc(F)c(=O)[nH]1,0.912% [at 42.5 µM],
Nc1cccc2c(N)cccc12,,27.3 µM (active)
CC1C(C)(C)C2=C(C(=O)CCC2)C1(C)C (stereo not given),-0.713%,
CCCOC(=O)c1c(Cl)c(Cl)c(Cl)c(Cl)c1C(=O)OCCC,-2.57%,
C=CC(=O)NC(C)C,7.42%,
CC(=O)OCCC(C)CC(C)(C)C (stereo not given),-2.18%,
CC(=O)NCCO,1.17%,
COc1cc(OC)c2ccc(=O)oc2c1,4.83%,
O=C1OC(=O)c2c(Br)c(Br)c(Br)c(Br)c21,0%,
O=C(Oc1ccccc1)c1ccc2ccccc2c1O,-1.91%,
O=C1NC(=O)c2cccc3cccc1c23,1.56%,
CC(C)N(C)C,13.3%,
COC(OC)OC,0%,
CC(C)c1ccc(C(=O)N=C(N)N)cc1S(C)(=O)=O,4.45% [at 42.5 µM],
Nc1ccc(NC(=O)c2ccc(N)cc2)cc1,6.93%,
CCN(CC)c1cccc(O)c1,16%,
O=C(O)CCC(=O)c1ccc(-c2ccccc2)cc1,0.691% [at 42.5 µM],

SMILES,"activity change, negative = cytotoxicity",Potency
CCC1CCC(CCC(=O)O)C1 (stereo not given),11.1%,
CCC(=O)OCc1ccc(OC)cc1,1.44%,
CNc1c2c(nn1C)CCCC2,-13.9% [at 42.5 µM],
Cc1ccc(N(CC2=NCCN2)c2cccc(O)c2)cc1,0.0274% [at 42.5 µM],
COc1ccc(/C=C/C(=O)c2ccc(OC)cc2OC)cc1,-23% [at 42.5 µM],
N[C@@H](Cc1cc(I)c(O)c(I)c1)C(=O)O,-0.414% [at 42.5 µM],
CN(C)CC/C=C1\c2ccccc2Sc2ccc(Cl)cc21,-4.3% [at 42.5 µM],
O=C(c1ccccc1)c1ccc(O)cc1,-14.5%,
COc1ccc2nc(S(=O)Cc3ncc(C)c(OC)c3C)[nH]c2c1 (stereo not given),4.37% [at 42.5 µM],
CCN(CC)CC(=O)Nc1c(C)cccc1C(=O)OC,-3.56% [at 42.5 µM],
CC(=O)OCCC1CCCCC1,-1.47%,
CCCCCCCCCCCCCCCCCC(=O)OCC(CC)CCCC (stereo not given),-1.81%,
CC[C@@H](CO)NCCN[C@@H](CC)CO,1.2% [at 42.5 µM],
O[C@@H](CNC[C@H](O)[C@H]1CCc2cc(F)ccc2O1)[C@@H]1CCc2cc(F)ccc2O1,-4.67% [at 42.5 µM],
O=C(NC(Cc1cc(=O)[nH]c2ccccc12)C(=O)O)c1ccc(Cl)cc1 (stereo not given),0.708% [at 42.5 µM],
CCC(CO)(CO)CO,-1.41%,
Nc1nc(-c2ccc([N+](=O)[O-])cc2)cs1,-4.76%,
CCCCOCCOC(=O)c1cccnc1,5.85% [at 42.5 µM],
O=[N+]([O-])c1ccc2ncccc2c1,11.2%,
CN1C(CSCC(F)(F)F)Nc2cc(Cl)c(S(N)(=O)=O)cc2S1(=O)=O (stereo not given),1.15% [at 42.5 µM],
